# Screens as filed in PubChem.
# KCNQ2 enhance – potentiators of rat KCNQ2 potassium channel | Potassium voltage-gated channel subfamily KQT member 2 (Rattus norvegicus), O88943 | CHO-K1 KCNQ2, FluxOR thallium flux fluorescence; active compounds read high | B-score at 10 µM | 0.54% of 310,000 active | AID 2239, 2010;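 active = fluorescence ratio B-score at least 3 SD of library B-scores, with initial fluorescence B-score within 3 of them, cut at about 5.3 in these data; same plate scores as AID 2156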;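 also: B-score of peak minus minimum over baseline fluorescence ratio after K+ and Tl+ stimulus; positive B-score means potentiation of KCNQ2 with more thallium influx and brighter signal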
# Target sequence (O88943 whole entry, looked up): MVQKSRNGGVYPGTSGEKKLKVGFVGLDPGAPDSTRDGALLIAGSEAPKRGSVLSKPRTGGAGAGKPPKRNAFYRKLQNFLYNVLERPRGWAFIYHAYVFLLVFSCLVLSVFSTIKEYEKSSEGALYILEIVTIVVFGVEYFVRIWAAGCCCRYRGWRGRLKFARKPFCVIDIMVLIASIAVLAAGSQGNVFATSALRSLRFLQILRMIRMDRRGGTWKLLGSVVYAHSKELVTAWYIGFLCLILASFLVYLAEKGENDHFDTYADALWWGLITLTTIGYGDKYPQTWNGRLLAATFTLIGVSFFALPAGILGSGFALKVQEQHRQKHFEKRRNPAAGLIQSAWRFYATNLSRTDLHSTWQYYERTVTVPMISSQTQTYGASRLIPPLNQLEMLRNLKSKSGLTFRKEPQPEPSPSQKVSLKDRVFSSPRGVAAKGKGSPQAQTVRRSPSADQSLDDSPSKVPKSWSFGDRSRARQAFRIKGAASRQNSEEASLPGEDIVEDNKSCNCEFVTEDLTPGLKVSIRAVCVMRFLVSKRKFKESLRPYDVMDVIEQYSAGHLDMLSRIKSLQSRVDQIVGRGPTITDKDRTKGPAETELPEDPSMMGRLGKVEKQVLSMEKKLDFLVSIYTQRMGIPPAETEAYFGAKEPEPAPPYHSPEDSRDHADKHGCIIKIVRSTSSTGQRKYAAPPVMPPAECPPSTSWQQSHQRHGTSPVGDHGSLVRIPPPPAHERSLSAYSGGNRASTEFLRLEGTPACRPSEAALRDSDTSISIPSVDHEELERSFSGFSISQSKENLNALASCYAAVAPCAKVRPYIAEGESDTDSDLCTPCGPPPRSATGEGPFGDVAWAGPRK
# KCNQ2 block – rat KCNQ2 potassium channel inhibitors, primary screen, cell-based, CHO-K1, FluxOR thallium flux, B-score; Potassium voltage-gated channel subfamily KQT member 2 (Rattus norvegicus), O88943; 20 min; active compounds read low; AID 2156, 2009; B-score at 10 µM; 1.1% of 310,000 active;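 active = fluorescence ratio B-score at most minus 3 library SDs, with starting brightness B-score within 2 library SDs, cut at about -5.5 in these data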
# * = called active by the depositor; i = inactive; . = no result shown. Rows were chosen to be rich in hits. Some 1.6% of all compounds tested hit in one or more screens of this group.
SMILES,KCNQ2 enhance,KCNQ2 block
CSC(=S)N/N=C/c1ccc(N(C)C)cc1,1.25,i
Cc1nn(CC(=O)NCCCN2CC(C)CC(C)C2)c(=O)c2cccn12 (configuration not stated),.,i
CCCCCNC(=O)c1ccc2c(=O)[nH]c3c(C(=O)NCC4CCCO4)sc(=S)n3c2c1 (configuration not stated),-5.67,-5.67*
CCC(=O)N1c2ccc(S(=O)(=O)N3CCN(c4ccc([N+](=O)[O-])cc4)CC3)cc2CC1C (configuration not stated),.,i
CCN(Cc1ccccc1)Cc1ccc(OCc2ccccc2)c(OC)c1,.,i
O=C(CSc1nnc(NC(=O)c2cccc(Cl)c2)s1)NCC1CCCO1 (configuration not stated),.,i
C=CCN(CC=C)C(=S)NC(=O)c1ccc(C)c(Br)c1,23.9*,i
O=C(NCc1n[nH]c(=S)n1-c1ccc(Cl)c(Cl)c1)c1ccc(S(=O)(=O)N2CCOCC2)cc1,0.97,i
C=CCN(CC=C)C(=S)NC(=O)c1ccc([N+](=O)[O-])cc1,7.2*,i
O=C(NC(=S)Nc1ccccc1)c1cccs1,4.27,i
Cc1[nH]c2ccccc2c1C(=O)C(=O)Nc1ccc2c(c1)OCO2,0.84,i
Nc1cc([N+](=O)[O-])ccc1N1C(=O)CCCC1=O,1.53,i
Cc1cc(C)c(C)c(S(=O)(=O)NCC(=O)Nc2ccc(F)cc2)c1C,0.06,i
O=C(NC(=S)N1CCc2ccccc21)c1ccccc1,14.2*,i
CC(C)c1nnc(NC(=O)CCC(=O)N2CCC(Cc3ccccc3)CC2)s1,3.52,i
Cc1ccc(O)c(C(CC(=O)NCc2ccco2)c2ccccc2)c1 (configuration not stated),15.9*,i
COc1ccc(/C=C2\SC(=O)N(CC(=O)NCCCn3ccnc3)C2=O)cc1,.,i
COCCOC1CCN(C(=O)c2cc(COc3ccc(F)cc3F)on2)CC1,1.16,i
COc1ccc(OCC(=O)N2CCN(C(=O)c3ccc(F)cc3)CC2)cc1,.,i
COC(=O)C1=CN(CCOC23CC4CC(CC(C4)C2)C3)C=C(C(=O)OC)C1c1ccsc1,-7.43,-7.43*
COc1ccc(C(CC(=O)c2ccccc2)C2CCCCC2=O)cc1 (configuration not stated),-5.75,-5.75*
O=C(COc1ccc([N+](=O)[O-])cc1)Nc1ccccc1N1CCCC1,0.89,i
COc1ccc(C(=O)Nc2ccccc2N2CCOCC2)cc1Br,-6.29,-6.29*
CC(C)C[C@H](NC(=O)N1CCn2c1nc1ccccc12)C(=O)NCCc1ccccc1,.,i
COc1cccc(C(=O)N2CCn3c2nc2ccccc23)c1,-8.71,-8.71*
SMILES,KCNQ2 enhance,KCNQ2 block
CCc1cc(-c2n[nH]c(C)c2-c2nc3ccccc3s2)c(O)cc1OCC(=O)NN,.,i
CC1(C(=O)c2ccccc2)C2c3c(ccc4ccccc34)OC(=O)C21C(=O)N1CCOCC1 (configuration not stated),-7.87,-7.87*
O=C(NC1CCCN(CCc2ccccc2)C1)C1CCCC1 (configuration not stated),-6.77,-6.77*
COc1cc(CCCN2C(=O)C(=O)NC[C@H]2Cc2cccc3ccccc23)cc(OC)c1OC,9.64*,i
O=C(Nc1ccc(Cl)c(Cl)c1)Nc1ccc(Br)cc1F,.,i
Cc1nn2c(N3CCN(C(=O)c4ccco4)CC3)cc(C(C)(C)C)nc2c1-c1ccccc1,-6.51,-6.51*
COc1ccccc1N1CCN(C(=O)C(Sc2ccccc2)c2ccccc2)CC1 (configuration not stated),-5.74,-5.74*
Cc1ccc(C)c(S(=O)(=O)Nc2cc3c4c(c2)CCC(=O)N4CCC3)c1,.,i
COC(=O)c1sccc1NC(=O)c1cc(-c2cccc(C)c2)nc2ccccc12,.,i
Cc1ccc(NC(=O)NCCN2CCCCC2)cc1C,0.73,i
CC(C)c1ccc(C2c3[nH]c4ccccc4c3C[C@H]3C(=O)N(c4ccccc4C(=O)N4CCC(C(=O)O)CC4)C(=O)N23)cc1 (some centres not stated),1.42,i
S=C(Nc1ccccc1)Nc1ccc(OCc2ccc(Cl)cc2Cl)cc1,.,i
COc1ccc(-c2csc3ncnc(N4CCN(c5cccc(OC)c5)CC4)c23)cc1,.,i
O=C(C1COc2ccccc2O1)N1CCN(c2ccccc2F)CC1 (configuration not stated),.,i
O=C(O)C(C(O)c1ccc([N+](=O)[O-])cc1)[n+]1ccccc1 (configuration not stated),0.25,i
Cc1cc(-c2ccc(C(C)C)c(S(=O)(=O)N3CCN(c4ccccc4)CC3)c2)on1,.,i
COc1ccccc1C(=O)NC(CCSC)C(=O)OC(C)C(N)=O (configuration not stated),1.42,i
CCc1c(O)nc(SCC(=O)N2CCc3cc(OC)c(OC)cc3[C@@H]2C)[nH]c1=O,.,i
O=C(/C=C/c1ccccc1[N+](=O)[O-])c1ccccc1Br,.,i
CC(C)(C)OC(=O)NCCCCCc1nnc(SCc2ccc(F)cc2)o1,.,i
Cc1ccc(NC(=O)Cc2c(O)c3ccccc3[nH]c2=O)c(C)c1,.,i
CCO/C(C)=N/n1c2nc3ccccc3nc2c2c(=O)n(Cc3ccccc3Cl)c(C)nc21,-8.38,-8.38*
Cc1ccc(C(C)C)c(OCC(=O)NC(=S)Nc2ccccc2N2CCOCC2)c1,-6.45,-6.45*
Nc1ccc(/C=C/C(=O)c2cccs2)cc1,-6.86,-6.86*
CN1CCN(NC(=O)c2cc(-c3ccc(Br)s3)nc3ccccc23)CC1,-5.69,-5.69*
SMILES,KCNQ2 enhance,KCNQ2 block
COc1ccc(C(=O)Nc2c(-c3ccccc3)nc3ccccn23)c(OC)c1,.,i
CCOC(=O)c1cc(C)sc1NC(=O)CSC1=NCCS1,.,i
COc1cc(C)c(C(=O)Oc2cc(C)c(C(=O)O)c(O)c2C)c(O)c1C,5.25,i
CCCN(CC1CC1)c1nc(C)nc(Nc2c(Cl)cc(Cl)cc2Cl)c1Cl,-5.63,-5.63*
Nc1c([N+](=O)[O-])cnnc1-c1ccccc1,0.47,i
Cn1c(=O)c2c(SCC(=O)N3CCCC3)nc(-c3ccccc3)nc2n(C)c1=O,2.43,i
CSc1ccccc1NC(=O)CN(C)Cc1cccc(Cl)c1,.,i
O=C(O)CC(NNC(=O)c1ccccc1)C(=O)Nc1cccc([N+](=O)[O-])c1 (configuration not stated),0.96,i
CC(C)N1CCc2c(sc(NC(=O)c3cc(-c4cccs4)nc4ccccc34)c2C(N)=O)C1,-6.42,-6.42*
CC(=O)NC(CC(=O)OCc1ccc([N+](=O)[O-])cc1)c1ccccc1 (configuration not stated),.,i
CC(C)(C)c1cc(CP(=O)(c2ccccc2)c2ccccc2)cc(C(C)(C)C)c1O,-5.71,-5.71*
O=C(c1nnsc1S(=O)(=O)c1ccc(Cl)cc1)N1CCOCC1,5.03,i
c1ccc(CO/N=C(\c2ccc(C3CC3)nc2)C2CC2)cc1,-6.99,-6.99*
O=C(Cc1ccccc1)Nc1nc(=O)c2ccccc2s1,2.68,i
CC(C)c1nc(SCC(=O)NC2CCCC2)c2c(=O)n(C)c(=O)n(C)c2n1,.,i
